# Measurements reported in PubChem BioAssay (Tox21).
# Records with an inconclusive call do not appear. More than one record can exist for a structure, and the calls need not agree. Active and inactive are the calls of the source. Calls follow the shape of the full dose curve.
# Biological target: 5-hydroxytryptamine receptor 2A (Homo sapiens) (UniProt P28223)
# Experiment: 5-hydroxytryptamine receptor 2A (HTR2A) small molecule agonists, cell-based qHTS assay (AID 1963587); also: nearly all actives have a fitted effect of over 30% in size
# Conditions: HTR2A-CHO cells, calcium flux fluorescence, agonist mode; series mostly up to 76.8 µM; activation: at the top concentration
# Excerpt: National Center for Advancing Translational Sciences [NCATS]
# Division of Preclinical Innovation [DPI]
# U.S. Environmental Protection Agency [EPA]
# National Institutes of Environmental Health Sciences [NIEHS]
# National Toxicology Program [NTP]
# U.S. Food and Drug Administration [FDA]
# The HTR2A receptor is a subtype of the 5-HT2 receptor that belongs to the serotonin receptor family and is a G protein-coupled receptor (GPCR). The HTR2A-CHO cell line stably expressing human 5-hydroxytryptamine receptor 2A (HTR2A) can be used for screening agonists of interactions between 5-HT2 and its ligands. The HTR2A-CHO calcium flux assay is a homogeneous fluorescence-based assay for detecting the intracellular calcium level using FDSS kinetic plate reader system.
# HTR2A-CHO cells were dispensed at 2000 cells/3uL/well in 1536-well black-clear bottom plates using a Multidrop Dispenser. After the assay plates were incubated at a 37 C/5% CO2 incubator for 18 h, 3 uL of Dye Loading Buffer was transferred to the assay plate by a Flying Reagent Dispenser. The assay plates were incubated at 37 C for 1h. For agonist mode, 23 nL of compounds dissolved in DMSO, positive controls or DMSO only was transferred to the assay plate by a pin tool. The fluorescence intensity in the plates was measured using FDSS 7000EX kinetic plate reader for 2 min at 1 sec intervals.
# % is scaled to controls: 0 for no effect and ±100 for the full control effect; potency is read from the fitted curve at half-maximal effect.
# Sequence of 5-hydroxytryptamine receptor 2A (Homo sapiens) (P28223 whole entry, looked up): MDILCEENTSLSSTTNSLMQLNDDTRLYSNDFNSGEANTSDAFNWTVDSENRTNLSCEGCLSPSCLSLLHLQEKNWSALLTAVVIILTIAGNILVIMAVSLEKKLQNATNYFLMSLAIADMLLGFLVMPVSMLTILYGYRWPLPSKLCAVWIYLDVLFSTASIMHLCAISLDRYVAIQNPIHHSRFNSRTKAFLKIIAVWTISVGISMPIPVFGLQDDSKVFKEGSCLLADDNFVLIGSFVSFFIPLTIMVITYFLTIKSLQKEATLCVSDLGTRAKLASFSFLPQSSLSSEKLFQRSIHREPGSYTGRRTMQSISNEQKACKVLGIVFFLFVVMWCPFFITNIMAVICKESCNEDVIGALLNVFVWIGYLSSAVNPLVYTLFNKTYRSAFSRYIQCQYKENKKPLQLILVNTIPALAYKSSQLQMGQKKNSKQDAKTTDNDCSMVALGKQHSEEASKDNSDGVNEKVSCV
SMILES,activation,Potency
COC(=O)Cc1cccc2ccccc12,-0.559% (inactive),–
NS(=O)(=O)c1cc2c(cc1Cl)NC(C1CC3C=CC1C3)NS2(=O)=O (stereo not given),-13.3% [at 35.6 µM] (inactive),–
[O-][n+]1ccc(Cl)cc1,-0.43% (inactive),–
CC(C)(CC(=O)O)C(=O)O,-1.09% (inactive),–
NC(=O)c1ncn([C@@H]2O[C@H](CO)[C@@H](O)[C@H]2O)c1O,-0.492% [at 35.6 µM] (inactive),–
CC(=O)O[C@H]1C[C@@H]2CC[C@@]1(C)C2(C)C,-2.2% (inactive),–
CN(C)N=Nc1ccccc1,2% (inactive),–
Cc1ccc(C(C)NC(=O)[C@@H](NC(=O)OC(C)C)C(C)C)cc1 (stereo not given in full),-2.63% (inactive),–
O=C(O)c1ccccc1-n1cc(C(=O)O)c(=O)c2cc(Nc3c(F)cc(F)cc3Cl)c(Cl)cc21,0.0752% (inactive),–
C[N+](C)(C)CC[N+]1(C)Cc2c(Cl)c(Cl)c(Cl)c(Cl)c2C1,-1.26% [at 35.6 µM] (inactive),–
CCCO,-1.26% (inactive),–
C[C@@H]1CC(=O)NN=C1c1ccc(NN=C(C#N)C#N)cc1,–,inactive
Oc1ccc(Cl)cc1Sc1cc(Cl)ccc1O,2.99% [at 35.6 µM] (inactive),–
CCC(C)(C)CC,3.39% (inactive),–
O=C(O)/C=C/C(=O)O,–,inactive
FC(F)(F)c1ccccc1-n1ccnc1,7.89% [at 35.6 µM] (inactive),–
OCC#CCO,–,inactive
CCOC(=O)C(C)C(C)=O (stereo not given),-1.95% (inactive),–
CC(C)=CCC/C(C)=C/C#N,-2.43% (inactive),–
COC(=O)c1cc(Cl)c(NC(C)=O)cc1OC,0.636% [at 35.6 µM] (inactive),–

SMILES,activation,Potency
C=C(C)[C@H]1CC=C(C)CC1,1.03% (inactive),–
C[n+]1ccn(Cc2ccccc2)c1,-1.45% (inactive),–
N[C@@H](Cc1c[nH]c2ccccc12)C(=O)O,–,34.7 µM (active) and inactive
Cc1cccc(C)c1NC(=O)CC12CCCN1CCC2,1.73% [at 35.6 µM] (inactive),–
Nc1cccc2c1CN(C1CCC(=O)NC1=O)C2=O (stereo not given),-10.6% [at 35.6 µM] (inactive),–
O=S(=O)(O)c1cccc2ccccc12,-2.64% (inactive),–
CC1=CC(=O)c2ccccc2C1=O,–,inactive
CCC(C)C1CCCCC1=O (stereo not given),4.27% (inactive),–
CN(C)c1ccc(C(=N)c2ccc(N(C)C)cc2)cc1,–,inactive
CC(=C(CCOC(=O)C(C)C)SSC(CCOC(=O)C(C)C)=C(C)N(C=O)Cc1cnc(C)nc1N)N(C=O)Cc1cnc(C)nc1N,1.79% [at 35.6 µM] (inactive),–
Cc1ccc(N=Nc2c(O)ccc3ccccc23)c(C)c1,-0.98% [at 35.6 µM] (inactive),–
C[C@@H]1CCC[C@H](C)N1,3.77% [at 35.6 µM] (inactive),–
CN1C(=O)CC(C)(c2ccccc2)C1=O (stereo not given),-8.11% [at 35.6 µM] (inactive),–
C=CCCCCCCCCO,-2.92% (inactive),–
N#CCN(CC#N)CCN(CC#N)CC#N,0.928% (inactive),–
CC(=O)c1cc(C)oc1C,-0.405% (inactive),–
CCCCCCCCCCCCOCCO,–,inactive
C[C@H]1C[C@@H](O)CC(C)(C)C1,0.869% (inactive),–
Nc1ccccc1S(=O)(=O)O,-0.755% (inactive),–
OCCN1CCN(CCCN2c3ccccc3C=Cc3ccccc32)CC1,1.43% [at 35.6 µM] (inactive),–
